We go through 38 molecules from PubChem BioAssay (EPA / NIEHS).

Where “and” joins values, the source holds several entries; their conditions need not be identical. Equal values may be shown once. Where a structure was tested more than once in an assay, its records may differ in their call. Calls of active or inactive are those of the source. How the source made its calls: active means hit-call score of the fitted dose curve at least 0.9, where 1 is the maximum; inactive means score below 0.9.

E-selectin (Homo sapiens), sequence (P16581 whole entry, looked up): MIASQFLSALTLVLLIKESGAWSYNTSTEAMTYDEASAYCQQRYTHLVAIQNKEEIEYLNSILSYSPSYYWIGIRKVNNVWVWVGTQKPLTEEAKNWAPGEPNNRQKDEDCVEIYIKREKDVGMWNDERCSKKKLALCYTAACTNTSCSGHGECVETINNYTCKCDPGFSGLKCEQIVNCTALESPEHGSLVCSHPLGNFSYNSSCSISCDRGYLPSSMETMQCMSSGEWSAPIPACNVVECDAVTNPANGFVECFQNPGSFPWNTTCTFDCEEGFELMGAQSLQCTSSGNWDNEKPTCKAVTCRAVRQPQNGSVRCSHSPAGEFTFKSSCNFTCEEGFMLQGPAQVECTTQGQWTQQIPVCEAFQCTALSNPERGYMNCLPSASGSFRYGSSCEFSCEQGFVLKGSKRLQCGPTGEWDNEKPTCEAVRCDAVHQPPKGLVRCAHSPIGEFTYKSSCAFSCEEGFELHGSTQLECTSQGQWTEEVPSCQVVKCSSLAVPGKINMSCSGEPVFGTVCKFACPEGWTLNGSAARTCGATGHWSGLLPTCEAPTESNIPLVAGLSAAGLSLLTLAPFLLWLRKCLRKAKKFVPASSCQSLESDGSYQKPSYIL

Read-out in the assay: E-selectin (Homo sapiens) (UniProt P16581)
As to the kind of experiment: BSK_SAg_Eselectin: BioMAP Diversity Plus: SAg Assay for Eselectin Biomarker Activity (AID 2283091). The conditions noted are these: primary human HUVEC with PBMC; actives raise or lower the signal. The procedure: BSK_SAg is a cell-based, multiplexed-readout assay that uses umbilical vein endothelium and peripheral blood mononuclear cells, a human vascular primary cell co-culture, with measurements taken at 24 hours after chemical dosing in a 96-well plate.BSK_SAg_Eselectin is an assay component measured in the BSK_SAg assay. It measures E-selectin antibody related to regulation of gene expression using ELISA technology.Data from the assay component BSK_SAg_Eselectin was analyzed into 1 assay endpoint. This assay endpoint, BSK_SAg_Eselectin, was analyzed with bidirectional fitting relative to DMSO as the negative control and baseline of activity. Using a type of binding reporter, gain or loss-of-signal activity can be used to understand changes in the signaling as they relate to the gene SELE. Furthermore, this assay endpoint can be referred to as a primary readout, because this assay has produced multiple assay endpoints where this one serves a signaling function. To generalize the intended target to other relatable targets, this assay endpoint is annotated to the cell adhesion molecules intended target family, where the subfamily is selectins.
The levels of cell surface (or secreted, indicated by the prefix "s") biomarker endpoints were measured by ELISA. Overt cytotoxicity to cells in confluent adherent cultures (all systems other than the BT system) was assessed by measuring total protein levels using sulforhodamine B (SRB) staining in parallel cultures at the time of biomarker measurements, indicated as SRB endpoints. For proliferation assays for adherent cell types, individual cell types are cultured at sub-confluence and relative cell numbers quantified by SRB staining at time points optimized for each system (48 h: 3C and CASM3C systems; 72 h: BT and HDF3CGF systems; 96 h: SAg system). SRB was performed by staining cells with 0.1% SRB after fixation with 10% TCA and reading wells at 560 nm.Viability and proliferation of PBMC (T cells) was quantified by Alamar Blue reduction for the SAg and BT systems. For PBMC viability (referred to as PBMC Cytotoxicity within the assay endpoint names), cells were plated (75,000/well in a 96-well plate) and then chemical samples added for 1 h before addition of activators, SEB and TSST-1 (20 ng/mL final concentration each). Cells were incubated for 90 h. Then, Alamar Blue (20 uL/well) (Invitrogen, Cat DAL1100) was added for 6 h, and the plates were read with a fluorescence microplate reader at 546/580 nm (excitation/emission). For PBMC proliferation, cells were plated and activated as above but incubated for only 16 h prior to addition of Alamar Blue. Plates were read after 6 h.
On to `Nc1cccc2c(N)cccc12`, for which the result was inactive.
With `Cc1cc(CCN2CCN(c3nsc4ccccc34)CC2)cc2c1NC(=O)CC2(C)C`, the AC50 is 11.8 µM (active).
With `OC1CCCCC1`, the outcome was inactive.
`C#C[C@]1(O)CC[C@H]2[C@@H]3CCC4=CC(=O)CC[C@@H]4[C@H]3CC[C@@]21C`: the outcome was inactive.
For `c1ccc2cc3c(ccc4ccccc43)cc2c1`, the outcome was inactive.
The same measure, in the same setting: the result for `NCC(F)(F)C(F)(F)C(F)(F)C(F)(F)C(F)(F)C(F)(F)C(F)(F)F` reads “inactive”.
`Oc1cccc(O)c1`: the outcome was inactive.
On to `CN1CCN(c2ccccc2/C=C2\SCCN(c3ccc(Cl)c(Cl)c3)C2=O)CC1`, for which the result was inactive.
In the case of `CCN(CC)CCNc1ccc(CNC=O)c2sc3ccc(OC)cc3c(=O)c12`, the AC50 was 20 µM (active).
Take `CC(=O)NC1(c2cccc(F)c2)CCN(CC[C@@]2(c3ccc(Cl)c(Cl)c3)CN(c3ccccc3)C(=O)CO2)CC1`: the outcome was inactive.
Still for that read-out and setting: the result for `CC(C)(C)c1cccc(C(C)(C)C)c1O` reads “inactive”; that for `C=C(C)C(=O)OCCC(F)(F)C(F)(F)C(F)(F)C(F)(F)C(F)(F)C(F)(F)F`, “inactive”.
As to `c1ccc2c(c1)ccc1ccccc12`, the outcome was inactive.
For the molecule `COCC(C)OCC(C)O` (stereo not given), the outcome was inactive.
As for `OCCC(F)(F)C(F)(F)C(F)(F)C(F)(F)C(F)(F)C(F)(F)F`, the half-maximal activity concentration (AC50) is 54.9 µM (active) and the result was inactive.
On to `CC[C@H](c1ccc(O)cc1)[C@@H](CC)c1ccc(O)cc1`, for which the AC50 is 17.9 µM (active).
`C[C@@H]1C[C@H]2[C@@H]3CCC4=CC(=O)C=C[C@]4(C)[C@@]3(F)[C@@H](O)C[C@]2(C)[C@@]1(O)C(=O)COP(=O)(O)O`: the AC50 is 2.96 µM (active) and 1.73 µM (active) and 1.25 µM (active).
On to `CCCCC(CC)COC(=O)CCCCC(=O)OCC(CC)CCCC` (stereo not given), for which the result was inactive.
Consider `Oc1cc2ccccc2c2ccccc12`, for which the AC50 is 8.61 µM (active).
Regarding `CCOC(=O)CC(O)(CC(=O)OCC)C(=O)OCC`, the outcome was inactive.
On to `CC(C)(C)CC(C)(C)c1ccc(O)c(-n2nc3ccccc3n2)c1`, for which the result was inactive.
Same read-out and setting: for `N#C[C@@H]1CC(F)(F)CN1C(=O)CNC1CC2CCC(C1)N2c1ncccn1` (stereo not given in full) the value was “inactive”.
Consider `Cc1oc(-c2ccccc2)nc1CCOc1ccc(C[C@H](Nc2ccccc2C(=O)c2ccccc2)C(=O)O)cc1`, for which the AC50 is 31.5 µM (active).
As to `CC(=O)CC(C)(C)O`, the result was inactive.
Take `CCCCCCCCCCCCCCCS(=O)(=O)Oc1ccccc1`: the result was inactive.
`O=[N+]([O-])c1ccc(O)cc1`: the outcome was inactive.
`c1ccc2c(c1)Cc1ccccc1-2`: the outcome was inactive.
For `Cc1cc(C)c(O)c(C)c1`, the result was inactive.
On the same count and under the same terms, for `O=c1c(-c2ccc(O)cc2)coc2cc(O)ccc12` the value was “inactive”; for `CCCCCCCCC(=O)O`, “inactive”.
As to `ClC1=C(Cl)C(Cl)(Cl)C(Cl)=C1Cl`, the AC50 was 8.69 µM (active).
For the molecule `CN(C)C=O`, the result was inactive.
`OCCC(F)(F)C(F)(F)C(F)(F)C(F)(F)C(F)(F)C(F)(F)C(F)(F)C(F)(F)F`: the outcome was inactive; the AC50 is 39.2 µM (active) and 31.9 µM (active).
Regarding `CC1=C(/C=C/C(C)=C/C=C/C(C)=C/C(=O)O)C(C)(C)CCC1`, the AC50 was 6.38 µM (active).
In the case of `CCC(C)(C)C1CCC(O)CC1` (stereo not given), the outcome was inactive.
Turning to `CCC(=C(c1ccc(O)cc1)c1ccc(OCCN(C)C)cc1)c1ccccc1`, the AC50 was 18.7 µM (active).
For `CCCCCCCC(=O)O`, the outcome was inactive.
For `CC[C@H](C)[C@@H](C(=O)O)n1sc2ccccc2c1=O`, the outcome was inactive.

As usually defined, the AC50 is the concentration giving half of the maximal activity seen.
